Only a selection was taken, and hits are over-represented in it overall.
Measles inh: inhibitors of measles virus growth in infected cells; z-score (concentration not given with the values); infected Vero cells, GFP fluorescence, 64 h; active compounds read low; 0.1% of 33,000 active; AID 745; in the data active = z-score below about -3
Numbers without * were called inactive.

SMILES	Measles inh
CC1CC(C)CN(C(=O)c2cn(C)c3ccc(S(=O)(=O)N4CCCC4)cc3c2=O)C1 (configuration not stated)	-1.2
CCN(CCNC(=O)C1CCCN(S(=O)(=O)c2cccc3nsnc23)C1)c1ccccc1 (configuration not stated)	-3.3*
COc1ccccc1OCCCCCCN1CCOCC1	-0.57
COc1ccc(C2C3=C(CC(C)(C)CC3=O)Nc3nc(SC)[nH]c(=O)c32)cc1 (configuration not stated)	-0.1
CN(C)S(=O)(=O)n1cc[n+](C)c1	-1.7
Cc1cc(N2CCN(C)CC2)nc2ccc(NC(=O)Cc3cccc(C(F)(F)F)c3)cc12	-3.1*
CC1CCCC(C)N1CCNC(=O)CCN1C(=O)COc2ccccc21 (configuration not stated)	-0.4
CCSc1sc(CC)cc1C1C(C(=O)Nc2ccccn2)=C(C)NC2=C1C(=O)CC(c1ccccc1)C2 (configuration not stated)	-0.13
CCC(C)NC(=O)c1ccc2c(c1)nc(C)n2-c1ccc(Br)cc1 (configuration not stated)	0.07
CCc1ccc(N2CC(C(=O)Nc3cccc(O)c3)CC2=O)cc1 (configuration not stated)	-0.5
CC1(C)C(=O)N(Cc2ccc([N+](=O)[O-])cc2)c2ccccc2N1C(=O)c1ccc(Br)cc1	-0.47
O=C1C2C3CCC(C3)C2C(=O)N1c1ccccc1F (configuration not stated)	-0.46
CCOC(=O)CSc1nc(C)c(Cl)c(C)c1C#N	0.08
CCCCNC(=O)CC1SC(=NC)N(C)C1=O (configuration not stated)	-1.3
COc1ccc(Cc2c(Cl)ncnc2Cl)cc1	-0.43
O=C(COC(=O)c1ccc2c(c1)C(=O)N(c1ccccc1Cl)C2=O)c1cccc([N+](=O)[O-])c1	0.75
CC(C)(C)c1cc(Br)ccc1OCCCN1CCOCC1	-3.3*
Cc1cccc(N(CC(=O)Nc2ccccc2C(F)(F)F)S(C)(=O)=O)c1C	0.04
Cc1cccc(C(=O)Nc2sc3c(c2C(=O)NCc2ccco2)CCCC3)c1	-0.65
COc1ccc(C(=O)C2C(c3ccc(C(C)(C)C)cc3)NC(=O)NC2(O)C(F)(F)F)cc1 (configuration not stated)	-0.66
O=C(CCN1C(=O)COc2ccccc21)NCCc1ccc(Cl)cc1	-0.22
O=C(Nc1cccc(-c2nc3cc(Cl)ccc3o2)c1)c1ccc(Br)o1	-0.44
N=c1n(CCO)c2ccccc2n1CCN1CCCCC1	-0.81
COC(=O)c1c(-c2ccccc2)csc1NC(=O)CSc1nnc2sc3ccccc3n12	1.7
CCn1c(COc2ccccc2C)nc2ccccc21	-0.28
O=C(O)c1ccc(N2C(=O)C3C4C=CC(C4)C3C2=O)cc1 (configuration not stated)	0.84
O=C(NCCc1ccc(Cl)cc1)C1CCC(CNS(=O)(=O)c2cccs2)CC1 (configuration not stated)	1.6
OCCCNc1ncnc2sc3c(c12)CCCCC3	0.01
CCOc1ccccc1NC(=O)CN1C(=O)C2C3C=CC(C3)C2C1=O (configuration not stated)	1.3
